From PubChem BioAssay come the findings set out here.

The source made the active and inactive calls.

Experiment [1] in a line: small molecules captured by biotinylated probe aFSTL3 – biochemical, small-molecule microarray, fluorescence 635/667, stem cell growth factor project, primary screen (AID 1064).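 Also: measures binding of the biotinylated anti-FSTL3 antibody to printed compounds.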 The settings on record: higher = more signal.
The nature of experiment [2]: binders from COS7 lysate, DM2A8 probe, primary screen, torsin A project, cell lysate, small-molecule microarray, fluorescence 635/667 (AID 1065). The settings on record: higher = more signal, COS7 lysate expressing mutant human TOR1A.
Experiment [3] can be described thus: small molecules captured by biotinylated probe aFGF2 – biochemical, small-molecule microarray, fluorescence 635/667, stem cell growth factor project, primary screen (AID 1067).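 Also: measures binding of biotinylated aFGF2 protein to printed compounds on slides; z-score merges feature fluorescence and signal-to-noise across triplicate slides.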 The settings on record: higher = more signal.
Experiment [4] can be described thus: small molecules captured by biotinylated probe aFGF10 – biochemical, small-molecule microarray, fluorescence 635/667, stem cell growth factor project, primary screen (AID 1071).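 Also: score merges 667 nm spot intensity and signal to noise from triplicate slides.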 The settings on record: higher = more signal.
The target of experiment [5] is Neurogenic locus notch homolog protein 2 (Homo sapiens) (UniProt Q04721). The experiment in a line: small molecules binding Notch2 protein – biochemical, small-molecule microarray, 635 nm fluorescence, stem cell growth factors, primary screen (AID 1073). The settings on record: higher = more signal.
Experiment [6] addresses Pro-neuregulin-1, membrane-bound isoform (Homo sapiens) (UniProt Q02297). The experiment is described as follows: small molecules binding neuregulin-1 protein – biochemical, small-molecule microarray, fluorescence 635/667, psychiatric disease protein project, primary screen (AID 1075).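 Also: score combines 667 nm spot fluorescence with signal to noise.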 The settings on record: NRG1 binding, 635 nm fluorescence, higher = more signal.
Experiment [7] concerns Neuregulin-1 EGF-like domain. The experiment in a line: small molecules binding NRG1 EGF domain – biochemical, small-molecule microarray, 635 nm fluorescence, primary screen (AID 1081).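 Also: binding of the protein to compounds printed on small-molecule microarray slides.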 As to conditions: higher = more signal.
Experiment [8] in a line: FRG1 expression reporter modulators in myotubes – cell-based, C2C12 myotubes, firefly/Renilla luciferase, luminescence, FRG1 inhibition for FSHD, primary screen (AID 1084). The settings on record: FRG1 promoter luciferase, higher = more signal, called active from +8 up or from −8 down.
Experiment [9] is described as follows: small molecules captured by biotinylated probe aFST – biochemical, small-molecule microarray, fluorescence 635/667, stem cell growth factor project, primary screen (AID 1086).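 Also: score merges 667 nm fluorescence with signal-to-noise of each printed compound spot.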 The settings on record: higher = more signal.
Experiment [10] in a line: binders of probe aHhip on microarray, primary screen, stem cell growth factor project, biochemical, small-molecule microarray, fluorescence 635/667 (AID 1087).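 Also: score merges spot fluorescence at 667nm with spot signal to noise ratio.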 As to conditions: higher = more signal.
Experiment [11] relates to PRMT1 (protein arginine N-methyltransferase 1). The experiment in a line: small molecules binding arginine methyltransferase PRMT1 – biochemical, small-molecule microarray, 635 nm fluorescence, primary screen (AID 1088).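 Also: binding of Prmt1 protein to compounds spotted on small-molecule microarray slides.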 The settings on record: higher = more signal.
Experiment [12] in a line: growth effects on S. cerevisiae YJM789 – YJM789 clinical isolate, OD600, 24 h, basal, primary screen (AID 1089).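 Also: growth of clinical yeast isolate S. cerevisiae YJM 789 seeded 1000 cells per well; test concentration not given here.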 As to conditions: higher = more signal, called active from +8 up or from −8 down.
Experiment [13] can be described thus: S. pombe growth modifiers, basal conditions – strain 972, OD600, 24 h, no modulator, primary screen (AID 1090).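 Also: basal condition with compound alone and no growth modifier present; test concentration not given here.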 The settings on record: S. pombe 972 growth, higher = more signal, called active from +8 up or from −8 down.
A short description of experiment [14]: budding yeast growth modifiers under rapamycin – strain BY4716, OD600, 96 h, primary screen (AID 1091). Also: test concentration not given here. As to conditions: S. cerevisiae BY4716 + rapamycin, higher = more signal, called active from +8 up or from −8 down.
Experiment [15] has as its target Torsin-1A-interacting protein 2 (Homo sapiens) (UniProt Q8NFQ8). The experiment in a line: small molecules binding lysate-expressed LULL1 – cell lysate, human LULL1 lysate, 635/667 nm fluorescence, primary screen (AID 1092).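 Also: probe is lysate of COS7 cells overexpressing human LULL1; score merges per-feature 667 nm fluorescence with signal-to-noise.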 As to conditions: small-molecule microarray, hLULL1 lysate binding, 635 nm fluorescence; higher = more signal.
Experiment [16] can be described thus: optical density change of DRC41 E. coli – strain DRC41, OD650, 24 h, E. coli filamentation project, primary screen (AID 1093).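 Also: MC1000 strain lacking acrAB efflux and sulA so SOS filamentation is blocked; test concentration not given here.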 The settings on record: E. coli DRC41 growth, higher = more signal, called active from +8 up or from −8 down.
A short description of experiment [17]: probe aLefty2 binding to arrayed compounds – biochemical, biotinylated probe, 635/667 nm fluorescence, primary screen (AID 1094).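 Also: score merges spot fluorescence near 667 nm with spot signal-to-noise ratio.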 As to conditions: small-molecule microarray, higher = more signal.
For experiment [18], the system named is Noggin (protein binding on small-molecule microarray). The experiment is described as follows: small molecules binding Noggin protein – biochemical, 635/667 nm fluorescence, primary screen (AID 1095).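 Also: score merges 667 nm feature fluorescence with signal to noise over triplicate slides.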 As to conditions: 635 nm fluorescence, higher = more signal.
The target in experiment [19] is Neurogenic locus notch homolog protein 3 (Homo sapiens) (UniProt Q9UM47). The experiment is described as follows: small molecules binding NOTCH3 protein – biochemical, 635/667 nm fluorescence, primary screen (AID 1096). The settings on record: small-molecule microarray, 635 nm fluorescence, higher = more signal.
A short description of experiment [20]: probe aEGFR binding to arrayed compounds – biochemical, biotinylated probe, 635/667 nm fluorescence, primary screen (AID 1097).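 Also: probe is a biotinylated anti-EGFR antibody binding compounds printed on slides; score combines fluorescence near 667 nm and signal to noise of each spot.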 As to conditions: small-molecule microarray, higher = more signal.

Chain of Neurogenic locus notch homolog protein 3 (Homo sapiens) (Q9UM47 whole entry, looked up): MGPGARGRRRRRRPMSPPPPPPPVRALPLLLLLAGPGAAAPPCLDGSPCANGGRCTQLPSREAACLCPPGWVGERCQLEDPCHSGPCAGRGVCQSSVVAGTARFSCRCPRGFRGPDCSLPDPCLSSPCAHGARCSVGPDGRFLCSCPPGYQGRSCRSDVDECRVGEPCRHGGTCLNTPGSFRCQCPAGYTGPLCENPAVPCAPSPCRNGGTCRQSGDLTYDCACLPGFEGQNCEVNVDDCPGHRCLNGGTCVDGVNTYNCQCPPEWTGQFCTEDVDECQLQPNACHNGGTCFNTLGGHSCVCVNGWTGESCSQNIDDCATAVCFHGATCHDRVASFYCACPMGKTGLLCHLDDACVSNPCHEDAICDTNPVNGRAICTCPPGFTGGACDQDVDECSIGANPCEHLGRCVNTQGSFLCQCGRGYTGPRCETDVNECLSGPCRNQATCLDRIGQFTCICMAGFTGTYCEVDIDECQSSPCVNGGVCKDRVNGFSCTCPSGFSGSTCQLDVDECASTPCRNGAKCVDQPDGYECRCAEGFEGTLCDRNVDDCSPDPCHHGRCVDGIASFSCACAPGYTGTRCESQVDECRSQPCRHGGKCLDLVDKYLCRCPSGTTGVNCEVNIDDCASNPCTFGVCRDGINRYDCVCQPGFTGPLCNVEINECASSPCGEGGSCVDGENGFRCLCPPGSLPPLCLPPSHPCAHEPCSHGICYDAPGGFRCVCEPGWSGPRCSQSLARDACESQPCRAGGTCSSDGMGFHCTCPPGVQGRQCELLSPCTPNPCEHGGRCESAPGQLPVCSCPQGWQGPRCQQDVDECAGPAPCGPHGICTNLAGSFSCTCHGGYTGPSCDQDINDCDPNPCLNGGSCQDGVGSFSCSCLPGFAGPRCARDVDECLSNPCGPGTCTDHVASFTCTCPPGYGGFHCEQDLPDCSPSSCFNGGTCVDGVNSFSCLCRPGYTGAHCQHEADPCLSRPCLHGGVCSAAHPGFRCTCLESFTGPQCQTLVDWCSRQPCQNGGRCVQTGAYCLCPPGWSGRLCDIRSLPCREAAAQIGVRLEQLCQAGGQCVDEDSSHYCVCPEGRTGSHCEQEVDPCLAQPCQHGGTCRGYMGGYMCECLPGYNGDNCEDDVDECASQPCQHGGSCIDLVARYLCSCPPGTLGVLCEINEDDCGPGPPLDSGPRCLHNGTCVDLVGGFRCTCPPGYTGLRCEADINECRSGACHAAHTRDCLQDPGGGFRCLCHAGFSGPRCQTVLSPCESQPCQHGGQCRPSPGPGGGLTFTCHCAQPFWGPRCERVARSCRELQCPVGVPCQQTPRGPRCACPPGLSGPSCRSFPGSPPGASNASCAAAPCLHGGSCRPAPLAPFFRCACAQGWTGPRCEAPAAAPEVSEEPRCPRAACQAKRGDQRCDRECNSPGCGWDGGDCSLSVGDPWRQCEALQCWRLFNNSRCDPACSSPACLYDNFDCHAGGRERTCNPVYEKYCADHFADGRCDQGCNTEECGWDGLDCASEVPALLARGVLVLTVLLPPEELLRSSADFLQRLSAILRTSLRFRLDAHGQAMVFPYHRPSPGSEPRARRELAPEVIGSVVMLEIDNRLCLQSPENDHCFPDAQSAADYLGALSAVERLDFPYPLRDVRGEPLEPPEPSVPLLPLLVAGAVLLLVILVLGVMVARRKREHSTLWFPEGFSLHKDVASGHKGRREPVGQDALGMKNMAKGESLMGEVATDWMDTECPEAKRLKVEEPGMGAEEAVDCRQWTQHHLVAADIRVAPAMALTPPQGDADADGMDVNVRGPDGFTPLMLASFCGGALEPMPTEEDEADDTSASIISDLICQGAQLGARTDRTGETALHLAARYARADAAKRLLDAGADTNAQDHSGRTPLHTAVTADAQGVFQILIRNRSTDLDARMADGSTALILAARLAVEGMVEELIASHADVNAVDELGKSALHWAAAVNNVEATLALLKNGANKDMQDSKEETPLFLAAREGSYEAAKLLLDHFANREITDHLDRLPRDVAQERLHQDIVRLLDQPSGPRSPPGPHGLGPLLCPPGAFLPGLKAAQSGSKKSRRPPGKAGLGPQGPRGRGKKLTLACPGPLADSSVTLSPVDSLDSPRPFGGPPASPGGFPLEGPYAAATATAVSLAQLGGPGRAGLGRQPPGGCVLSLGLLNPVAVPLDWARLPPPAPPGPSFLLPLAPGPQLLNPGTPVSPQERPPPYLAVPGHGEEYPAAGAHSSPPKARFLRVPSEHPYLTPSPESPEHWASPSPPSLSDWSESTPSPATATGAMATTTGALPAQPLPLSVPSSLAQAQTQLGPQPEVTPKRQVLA
Chain of Pro-neuregulin-1, membrane-bound isoform (Homo sapiens) (Q02297 whole entry, looked up, the tested form may be a part, canonical isoform): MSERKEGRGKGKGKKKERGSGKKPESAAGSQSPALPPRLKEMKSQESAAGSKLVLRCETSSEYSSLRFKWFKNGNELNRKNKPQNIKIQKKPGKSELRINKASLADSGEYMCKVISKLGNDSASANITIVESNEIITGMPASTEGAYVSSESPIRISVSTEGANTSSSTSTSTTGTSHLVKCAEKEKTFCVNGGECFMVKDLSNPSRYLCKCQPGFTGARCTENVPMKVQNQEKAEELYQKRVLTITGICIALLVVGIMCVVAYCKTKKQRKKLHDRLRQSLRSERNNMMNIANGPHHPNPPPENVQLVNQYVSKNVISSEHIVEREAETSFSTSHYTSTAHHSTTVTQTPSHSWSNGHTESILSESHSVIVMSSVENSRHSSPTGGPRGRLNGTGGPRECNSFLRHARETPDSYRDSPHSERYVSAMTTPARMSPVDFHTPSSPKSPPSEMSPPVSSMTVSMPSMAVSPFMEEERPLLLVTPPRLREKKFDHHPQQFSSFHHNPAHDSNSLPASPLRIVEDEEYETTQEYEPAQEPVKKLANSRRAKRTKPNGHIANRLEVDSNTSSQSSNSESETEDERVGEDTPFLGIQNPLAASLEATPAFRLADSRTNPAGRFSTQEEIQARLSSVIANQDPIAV
Chain of Torsin-1A-interacting protein 2 (Homo sapiens) (Q8NFQ8 whole entry, looked up): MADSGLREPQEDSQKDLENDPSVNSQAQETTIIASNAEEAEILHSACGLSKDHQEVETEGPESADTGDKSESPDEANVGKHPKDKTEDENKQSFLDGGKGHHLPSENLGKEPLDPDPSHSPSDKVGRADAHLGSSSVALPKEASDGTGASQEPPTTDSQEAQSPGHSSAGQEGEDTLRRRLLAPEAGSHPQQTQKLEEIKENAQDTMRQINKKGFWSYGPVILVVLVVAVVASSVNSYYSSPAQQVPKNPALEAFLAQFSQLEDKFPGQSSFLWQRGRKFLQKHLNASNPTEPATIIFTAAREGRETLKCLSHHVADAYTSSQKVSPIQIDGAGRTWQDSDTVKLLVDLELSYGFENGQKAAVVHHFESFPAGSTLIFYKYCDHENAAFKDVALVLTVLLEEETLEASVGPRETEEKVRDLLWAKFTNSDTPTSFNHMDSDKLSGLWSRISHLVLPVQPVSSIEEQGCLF

As to `COc1ccc(C(=O)Nc2cccc(CN3C(=O)[C@@]4(O[C@@H](CCn5cc(CCO)nn5)[C@H]([Si](C)(C)c5ccc(OC)cc5)[C@H]4C)c4ccccc43)c2)cc1`, the composite z-score in experiment [1] is -0.115; in experiment [2] it was 0.485; in experiment [3], -0.0381; in experiment [4], 0.205; in [5], 1.12; in experiment [6], 1.08. Also, the composite z-score is 1.11 in experiment [7]; 0.407 in experiment [9]; -0.0994 in experiment [10]; 1.55 in experiment [11]; 2.06 in [15]; 0.0361 in experiment [17]. Also, the composite z-score stood at 1.2 in [18], 1.11 in experiment [19] and 0.0511 in [20]. Further, the z-score was -3.09 (inactive) in experiment [8]; 1.65 (inactive) in [12]; -14 (active) in experiment [13]; 0.984 (inactive) in [14]; -1.02 (inactive) in experiment [16].

In the case of `O=C1N(CCS(=O)(=O)c2ccccc2)Cc2ccccc2C[C@]12N=C(c1ccc(OCCCO)cc1)O[C@@H]2c1ccccc1`, the composite z-score in experiment [1] is 1.36; in experiment [2], 0.97; in [3], 0.0901; in [4], -0.0674; in experiment [5], 0.633; in experiment [6], 1.33. The composite z-score was 1.31 in [7]; 0.607 in experiment [9]; -0.27 in [10]; 1.54 in experiment [11]; 3.45 in experiment [15]; 0.366 in experiment [17]. Further, the composite z-score in experiment [18] stood at 1.2; in experiment [19], 1.05; in experiment [20], 0.177. In addition, the z-score is -0.436 (inactive) in [8]; -0.452 (inactive) in experiment [12]; 1.2 (inactive) in experiment [13]; 4.94 (inactive) in experiment [14]; 0.175 (inactive) in experiment [16].

As for `C=CC[C@@H](OC(=O)Nc1ccc(OC)cc1)c1ccc(O)c2ccccc12`, the composite z-score in experiment [1] was -0.316; in [2], 0.129; in experiment [3] it was -0.0364; in [4], 0.224; in experiment [5] it was 0.746; in experiment [6] it was 0.263. Besides, the composite z-score in experiment [7] was 1.08; in [9], 0.56; in experiment [10] it was -0.0296; in experiment [11], 1.28; in experiment [15], 2.28; in experiment [17] it was -0.142. In addition, the results for the composite z-score in [18], in experiment [19] and in experiment [20] were 1.46, 1.05 and 0.0225, respectively. Moreover, the z-score in experiment [8] is 6.38 (inactive); in [12], -23.6 (active); in experiment [13], -19.6 (active); in experiment [14], -1.31 (inactive); in experiment [16], 1.05 (inactive).

Turning to `O=C1O[C@@H](c2ccccc2)[C@@H](c2ccccc2)N2[C@@H](c3ccccc3OCCO)[C@]3(C(=O)Nc4ccc(C#CC5(O)CCCCCC5)cc43)[C@@H](C(=O)Nc3nc4ccccc4s3)[C@H]12`, the composite z-score is -0.508 in experiment [1]; 0.984 in experiment [2]; -0.0113 in experiment [3]; 0.895 in experiment [4]; 1.22 in experiment [5]; 0.678 in experiment [6]. The composite z-score in experiment [7] worked out at 1.11; in [9], 0.806; in experiment [10], 1.22; in experiment [11], 1.56; in experiment [15] it was 2.19; in [17], 0.01. The results for the composite z-score in experiment [18], in [19] and in [20] were 1.33, 1.06 and 1.01, respectively. The z-score is -0.0944 (inactive) in experiment [8]; 1.39 (inactive) in experiment [12]; 1.96 (inactive) in experiment [13]; 3.42 (inactive) in experiment [14]; 0.0499 (inactive) in [16].

Consider `CC(C)=CCCC(C)=CC(O)C1C=CC2C(=O)N(c3ccccc3)C(=O)C2N1Nc1ccccc1` (stereo not given), for which the composite z-score in [1] is 0.475; in experiment [2], 0.135; in experiment [3] it was 0.155; in [4] it was 1.16; in [5], 1.64; in experiment [6] it was 1.17. Besides, the composite z-score worked out at 1.06 in [7]; 1.6 in [9]; 0.0497 in experiment [10]; 0.967 in [11]; 2.89 in experiment [15]; 0.201 in experiment [17]. For the same compound, the values for the composite z-score in experiment [18], in [19] and in [20] were -0.196, 1.04 and 0.438, respectively. Also, the z-score in experiment [8] was -2.84 (inactive); in experiment [12], 0.316 (inactive); in experiment [13], 0.171 (inactive); in experiment [14] it was 1.02 (inactive); in experiment [16] it was -1.99 (inactive).

Consider `C=CCC(OC(C)=O)[C@@H]1[C@@H](N(Cc2cccc3ccccc23)C(=O)c2cccc3ccccc23)c2cc(OCCCO)ccc2N1C(=O)c1ccc2ccccc2n1` (stereo not given in full), for which the composite z-score in [1] was -0.218; in experiment [2], 0.215; in experiment [3], 0.0083; in experiment [4], 0.281; in experiment [5] it was -0.0258; in experiment [6], -0.0137. The composite z-score in experiment [7] is -0.444; in experiment [9], 0.0846; in [10] it was 0.0826; in experiment [11], 0.346; in experiment [15] it was 0.681; in experiment [17], -0.0102. The figures for the composite z-score in [18], in experiment [19] and in [20] were 0.282, -0.0176 and -0.0549, respectively. For the same compound, the z-score in experiment [8] was -2.01 (inactive); in experiment [12], -1.03 (inactive); in experiment [13], 0.626 (inactive); in experiment [14], -0.964 (inactive); in experiment [16], -0.764 (inactive).

Turning to `Cc1ccccc1C(O)C1C=CC2C(=O)N(C)C(=O)C2N1Nc1ccccc1` (stereo not given), the composite z-score in experiment [1] was 0.413; in experiment [2], 0.526; in experiment [3] it was -0.0035; in experiment [4], 0.0865; in [5], 1.22; in experiment [6] it was 2.05. The composite z-score in experiment [7] was 1.14; in experiment [9], 0.842; in experiment [10], -0.0994; in experiment [11], 1.25; in experiment [15] it was 2.98; in experiment [17] it was 0.149. Moreover, the composite z-score in experiment [18] was -0.657; in experiment [19], 0.993; in [20], -0.0634. In addition, the z-score was 0.772 (inactive) in experiment [8]; -0.145 (inactive) in [12]; -0.885 (inactive) in experiment [13]; -0.0194 (inactive) in [14]; -1.43 (inactive) in [16].

Regarding `COc1ccc(C#Cc2ccc3c(c2)[C@]2(C(=O)N3)[C@H](c3ccc(O)cc3)N3[C@H](c4ccccc4)[C@H](c4ccccc4)OC(=O)[C@H]3[C@@H]2C(=O)N2CCCCCCC2)cc1`, the composite z-score is 3.42 in experiment [1]; 0.524 in experiment [2]; 0.858 in experiment [3]; 0.488 in [4]; 1.39 in experiment [5]; 1.01 in [6]. In addition, the composite z-score in experiment [7] was found to be 1.25; in [9], 3.25; in experiment [10], 0.0914; in [11], 1.55; in [15], 4.08; in experiment [17] it was 1.61. Besides, the figures for the composite z-score in [18], in experiment [19] and in experiment [20] were 1.86, 1.07 and 0.778, respectively. Also, the z-score is -0.263 (inactive) in experiment [8]; -1.51 (inactive) in [12]; -0.0733 (inactive) in experiment [13]; 1.15 (inactive) in experiment [14]; 0.484 (inactive) in experiment [16].

For the compound `CC=CC(O)C1C=CC2C(=O)N(c3ccccc3)C(=O)C2N1Nc1ccc(C(C)C)cc1` (stereo not given), the composite z-score in experiment [1] is 0.0035; in experiment [2], 0.238; in experiment [3], 0.125; in experiment [4], 0.771; in experiment [5] it was 1.65; in experiment [6] it was 1.52. The composite z-score in experiment [7] is 1.26; in [9], 1.16; in [10], -0.0024; in [11], 1.53; in experiment [15], 3.13; in experiment [17] it was 0.183. Moreover, the results for the composite z-score in [18], in experiment [19] and in [20] were 0.321, 1.05 and 0.14, respectively. For the same compound, the z-score in [8] was 0.715 (inactive); in experiment [12], 0.842 (inactive); in experiment [13] it was 0.877 (inactive); in experiment [14] it was 1.06 (inactive); in experiment [16] it was -1.71 (inactive).
